Measurements from PubChem BioAssay AID434927 (Sanford-Burnham Center for Chemical Genomics, 2010).
The source made the active and inactive calls.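 How the source made its calls: active means inhibition above about 23% in any of six single-dose repeats (limit read from the data); inactive means the rest.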

These compounds were tested against Intestinal-type alkaline phosphatase (Homo sapiens) (UniProt P09923) (assay: suppression of intestinal alkaline phosphatase activity – biochemical, luminescence, single concentration, uHTS hits, confirmation (AID 434927;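 further: plate controls were DMSO wells with enzyme for no effect and wells lacking enzyme for full effect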)). Conditions: purified human IAP, CDP-Star luminescence, 30 min; at 8.3 µM; stronger effect = higher value.
Chain of Intestinal-type alkaline phosphatase (Homo sapiens) (P09923 whole entry, looked up): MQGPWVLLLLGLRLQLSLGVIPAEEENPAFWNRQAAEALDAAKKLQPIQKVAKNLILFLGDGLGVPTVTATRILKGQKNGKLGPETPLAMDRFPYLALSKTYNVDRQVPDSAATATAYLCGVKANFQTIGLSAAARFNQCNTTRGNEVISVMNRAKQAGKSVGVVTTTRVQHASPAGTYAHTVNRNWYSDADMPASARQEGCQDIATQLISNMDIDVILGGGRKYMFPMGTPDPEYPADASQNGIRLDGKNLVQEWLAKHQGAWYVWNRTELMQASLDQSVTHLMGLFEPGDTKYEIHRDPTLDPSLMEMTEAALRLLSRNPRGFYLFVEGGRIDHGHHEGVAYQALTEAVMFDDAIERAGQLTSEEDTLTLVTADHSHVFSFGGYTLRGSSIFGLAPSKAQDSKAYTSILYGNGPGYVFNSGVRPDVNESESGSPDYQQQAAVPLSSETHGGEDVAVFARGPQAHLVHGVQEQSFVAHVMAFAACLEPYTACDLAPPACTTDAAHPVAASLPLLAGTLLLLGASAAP

Row | SMILES | inhibition
1 | CCOc1ccc(/C=N/NC(=O)c2[nH]ncc2Br)c(O)c1 | -294% (inactive)
2 | COc1ccccc1CNC(=O)CN(c1ccc(C)cc1)S(=O)(=O)c1c(C)noc1C | 32.5% (active)
3 | CCOc1ccc(CC(=O)NNC(=S)NC2CCCCC2)cc1OCC | -79.5% (inactive)
4 | CCOc1ccccc1CN1CCC(n2nccc2NC(=O)CCc2ccccc2)CC1 | 26.6% (active)
5 | c1ccc(-c2nnc(CN3CCC4(CC3)OCCO4)o2)cc1 | 29.7% (active)
6 | NC(=O)c1ccc(NC(=O)C2CCCC2)cc1 | -40.2% (inactive)
7 | CC(C)CCNC(=O)C1CCN(C(=O)N(C)C)CC1 | 88.2% (active)
8 | CCCOCC(O)CC(CC)C(=O)NNC(=S)Nc1ccccc1 (stereo not drawn) | -138% (inactive)
9 | CCOC(=O)c1cnc(-n2nc(C)cc2C)nc1NNc1nc(C)cc(C)n1 | 71.7% (active)
10 | COc1cccc(/C=N/Nc2nc(-c3cccnc3)nc3ccccc23)c1 | -0.0482% (inactive)
11 | O=c1c2cc(O)c(O)cc2oc2cc(O)c(C3OC(CO)C(O)C(O)C3O)c(O)c12 (stereo not drawn) | -148% (inactive)
12 | O=C(Nc1cccc(-c2cccc(F)c2)c1)C1CCN(C2CCC2)CC1 | 67.6% (active)
13 | CCc1nnc(NC(=O)CSc2nnc(C)c(=O)n2N)s1 | 41.3% (active)
14 | O=Nc1[nH]c(=O)c(/C=C(\O)c2ccccc2)nc1NO | -84.9% (inactive)
15 | COc1ccccc1C1=NN(C2=NN=C(N)Cc3ncnn32)C(O)(C(F)(F)F)C1 (stereo not drawn) | 45.2% (active)
16 | CC(C)C(=O)NC(=S)Nc1ccccc1C(=O)Nc1ccccc1 | -108% (inactive)
17 | Cc1ccc(-n2ncc3c(NNC(=O)c4ccco4)ncnc32)cc1C | 41.4% (active)

Row | SMILES | inhibition
18 | O=C(COc1ccccc1Cl)N1CCN(c2ccc([N+](=O)[O-])c(N3CCCCC3)c2)CC1 | -60.9% (inactive)
19 | CC(C)(C)N/N=C/c1c(O)n(-c2ccc(Cl)cn2)c(=O)c2ccccc12 | -93.3% (inactive)
20 | O=C(NNC(=S)NC(=O)c1ccccc1[N+](=O)[O-])c1ccccc1O | 27.4% (active)
21 | Cc1cc(C)c2nc(SCC(=O)NNC(=O)c3ccco3)c(C)cc2c1 | -58.7% (inactive)
22 | O=C(N/N=C/c1ccc2cccnc2c1)c1nc2ccccc2c(=O)[nH]1 | -193% (inactive)
23 | c1ccc(Nc2ccnc(Nc3ccccc3)n2)cc1 | -43.5% (inactive)
24 | O=C(Nc1ccon1)c1nc[nH]c1C(=O)NCc1ccccc1 | 88.5% (active)
25 | CC(C)n1cc(CN2CCC(C(=O)Nc3cccc(-c4cccc(Cl)c4)c3)CC2)cn1 | -96.7% (inactive)
26 | COc1cc(Cl)ccc1OCc1cc(C(=O)N2CCCCCCC2)no1 | 34.5% (active)
27 | Cc1ccc(NC(=O)NNC(=O)c2cc3ccccc3cc2O)cc1 | -69.5% (inactive)
28 | CCOCCCNC(=O)CCC(=O)NNc1nc2ccccc2c2nc(-c3ccccc3)nn12 | 48.4% (active)
29 | N#C/C(=C\c1ccc(O)c(O)c1)C(=O)c1ccc(O)c(O)c1 | 74.3% (active)
30 | O=C(Cc1coc2ccc3ccccc3c12)NCc1ccccc1 | 59.4% (active)
31 | OC1CN=C2Sc3ccccc3N2C1 (stereo not drawn) | -100% (inactive)
32 | Nc1c(N2CCCC2)cc(Cl)c2nonc12 | 41.3% (active)
33 | CCC(NC(=S)NC1CCCCC1)c1ccc(C(C)C)cc1 (stereo not drawn) | -24.1% (inactive)
